Assay [1] can be described thus: inhibitors of TNFa-induced NFkB p65 translocation, primary screen, imaging, HUVEC, MLSMR starter and 10KST1 sets (AID 438;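 active = inhibition above 20% together with a positive visual image hit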;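 also: compound added about 3h40 before a 20 min TNFalpha stimulation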;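 as to inhibition: signal is the nuclear over cytoplasmic p65 intensity ratio per well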). Particulars: HUVEC TNFa-induced p65 nuclear translocation; cell count: measured here: nuclei count (cytotoxicity indicator), at 2.08 µM; inhibition: at 2 µM, stronger effect = higher value, 0% TNFa-plus-vehicle, 100% no-TNFa wells.
A short description of assay [2]: reduction of polyQ htt aggregates in cells – imaging, exon1htt(103Q)mCFP cells, high-content imaging, primary screen (AID 483;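 active = visual image review flags a hit and inhibition of aggregation exceeds 20%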;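 also: compound exposure lasted 3 days before fixation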;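 as to nuclei count: percent of the per-plate median nuclei count of sample wells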). The following applies: exon1htt(103Q)mCFP cell line, aggregate imaging, at 2 µM; inhibition of aggregation: stronger effect = higher value; nuclei count: measured here: cell count, toxicity.
The nature of assay [3]: endothelial E-selectin expression blockers – imaging, HUVEC, immunofluorescence, MLSMR starter and 10KST1 sets, primary screen (AID 487;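 active = visually confirmed hit in the image check and inhibition above 20%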;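 as to inhibition: signal is fraction of cell area covered by stained E-selectin grains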;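 as to nuclei count: 100% = median nuclei count of all wells on the same plate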). The following applies: HUVEC TNFalpha-induced E-selectin immunofluorescence imaging, at 2 µM; inhibition: stronger effect = higher value; nuclei count: measured here: cell number, toxicity.
Assay [4] is described as follows: Primary imaging screen for DUSP6 inhibitors that restore phospho-Erk in transfected HeLa cells, chemical complementation (AID 609;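 active = compounds giving at least 50% inhibition in the cell-based MKP-3 phosphatase rescue imaging test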;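 as to inhibition: phospho-Erk level distribution per well compared with pooled transfected vehicle control wells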). Particulars: HeLa MKP-3 transfected, phospho-Erk imaging KS statistic, at 10 µM, cells stimulated with TPA for 15 min.
The target of assay [5] is Dual specificity protein phosphatase 6 (Homo sapiens) (UniProt Q16828). The description is as above. Particulars: HeLa MKP-3 transfected, phospho-Erk imaging KS statistic; at 10 µM; stronger effect = higher value; cells stimulated with TPA for 15 min.
For assay [6], the target named is Voltage-gated potassium channel subunit beta-2 (Rattus norvegicus) (UniProt P62483). Nature of the assay: inhibitors of rat Kvbeta2 reductase activity – biochemical, NADPH fluorescence, primary screen (AID 622;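 active = fluorescence slope higher than the sample average by over 3 SD, cut at about -0.22 in these data, passing the limit was not always enough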;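 also: slope of raw intensity against log time taken from 70 to 1610 s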). Particulars: recombinant KvBeta, 4-cyanobenzaldehyde reduction, at 10 µM, stronger effect = higher value.
For assay [7] the target is unchanged. Nature of the assay: enhancers of rat Kvbeta2 NADPH turnover – biochemical, NADPH fluorescence, primary screen (AID 623;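 active = NADPH fluorescence slope more negative than the mean of all samples by about 3 SD, 99.7% confidence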;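 also: fluorescence intensity change per second fitted from 20 to 320 s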). The following applies: Recombinant KvBeta, NADPH fluorescence decrease slope, 10 min; at 10 µM; stronger effect = lower value.
Assay [8] deals with Alpha-2C adrenergic receptor (Homo sapiens) (UniProt P18825). Nature of the assay: compounds altering alpha2C-coupled GIRK flux – cell-based, HEK293 alpha2C/GIRK1/2, thallium flux, primary screen (AID 624;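 active = fluorescence slope after compound addition differing from the mean of all screened samples at 99.7% confidence, in either direction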;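 also: slope of fluorescence ratio to pre-addition baseline per second over 15 to 24 s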). The following applies: thallium flux BTC fluorescence, at 10 µM, actives lie on both sides.
Assay [9] is described as follows: inhibitors of larval lipid processing in zebrafish, primary screen, whole organism, PED6 fluorescence, gall bladder and intestine (AID 686;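 active = a full or partial loss of lipid-probe fluorescence in the fish gall bladder, intestine or both, judged by eye; inactive = no fluorescence loss, or compound toxic to the fish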;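 also: larvae 5 to 7 days old with five fish per well; signal comes from phospholipase A2 cleavage of quenched PED6 carried via bile; overnight exposure to compound and PED6 before scoring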). Particulars: Zebrafish larvae PED6 lipid processing, fluorescence scoring; screened at 20 µM (by protocol).
A short description of assay [10]: loss of swimming-algae plug formation – whole organism, Chlamydomonas reinhardtii, WT vs cilia-less mutant, absorbance, 96-well, primary screen (AID 463189).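 Also: 0% = wild type cc124 cells in DMSO and 100% = ciliumless bld1 mutant cells.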 Particulars: Chlamydomonas reinhardtii gravitaxis, OD600 absorbance, 2 days; at 10 µM; stronger effect = higher value.
Assay [11] can be described thus: blockers of RIG-like receptor reporter activation – cell-based, Sendai virus stimulus, luciferase, 10K MLSCN set, TLR/RLR signaling modifier project, primary screen (AID 602276;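 active = inhibition at or above 50% at 10 µM; inactive = inhibition below 50%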;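 also: firefly luciferase from ISG56 promoter only with Renilla not read in this screen; 0% = Sendai virus plus DMSO and 100% = medium plus DMSO without virus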). Particulars: HEK293 RL24 IRF3 luciferase reporter, at 10 µM, stronger effect = higher value. In general terms: Reporter assays use an easily measured gene product as a stand-in for the process of interest.

Assay [12] can be described thus: TLR3 IRF3 reporter activation blockers – cell-based, poly I:C stimulus, luciferase, 10K MLSCN set, primary screen (AID 602277;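 active = inhibition of the reporter signal at or above 50%; inactive = inhibition below 50%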). The following applies: HEK293-TLR3 RL24 IRF3 luciferase reporter, at 10 µM, stronger effect = higher value.
Where [13] appears, read: measured here: cell density z-score.
Setting [14] is: measured here: nuclear c-Myc green intensity z-score.
The mark [15] stands for this setting: measured here: nuclear pErk red intensity z-score, stronger effect = higher value.

A word on the inhibition: it is the drop in the measured response relative to a control, in per cent.

Several values for one entry are separate records, joined by “and”; a condition that tells them apart may be missing. Equal entries are not always repeated. Activity calls are given as the source filed them.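 The calls were made as follows, unless noted: active = inhibition at or above 50% relative to wild type and mutant plate controls; inactive = inhibition below 50%.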

Voltage-gated potassium channel subunit beta-2 (Rattus norvegicus), sequence (P62483 whole entry, looked up): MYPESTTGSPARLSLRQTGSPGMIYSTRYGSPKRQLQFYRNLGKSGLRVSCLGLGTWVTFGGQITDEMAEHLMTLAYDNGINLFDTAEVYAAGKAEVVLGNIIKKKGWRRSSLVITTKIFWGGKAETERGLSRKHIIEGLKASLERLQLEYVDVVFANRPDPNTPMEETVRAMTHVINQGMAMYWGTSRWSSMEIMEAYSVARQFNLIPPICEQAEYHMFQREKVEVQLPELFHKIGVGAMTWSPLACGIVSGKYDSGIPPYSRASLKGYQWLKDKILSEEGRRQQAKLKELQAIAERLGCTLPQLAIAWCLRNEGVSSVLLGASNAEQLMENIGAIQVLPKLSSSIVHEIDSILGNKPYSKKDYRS
Alpha-2C adrenergic receptor (Homo sapiens), sequence (P18825 whole entry, looked up): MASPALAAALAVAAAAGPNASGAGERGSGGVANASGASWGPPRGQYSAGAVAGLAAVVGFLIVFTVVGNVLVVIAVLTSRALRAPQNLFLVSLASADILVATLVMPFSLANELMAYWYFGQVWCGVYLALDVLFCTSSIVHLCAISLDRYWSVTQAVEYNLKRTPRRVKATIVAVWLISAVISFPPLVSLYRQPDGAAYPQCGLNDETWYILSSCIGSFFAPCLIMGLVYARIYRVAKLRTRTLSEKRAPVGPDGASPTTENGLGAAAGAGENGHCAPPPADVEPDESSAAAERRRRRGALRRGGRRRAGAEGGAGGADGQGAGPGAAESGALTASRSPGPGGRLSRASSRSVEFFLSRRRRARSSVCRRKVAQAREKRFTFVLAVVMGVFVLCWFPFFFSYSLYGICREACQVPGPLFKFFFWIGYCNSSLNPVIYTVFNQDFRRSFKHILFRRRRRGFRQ
Dual specificity protein phosphatase 6 (Homo sapiens), sequence (Q16828 whole entry, looked up): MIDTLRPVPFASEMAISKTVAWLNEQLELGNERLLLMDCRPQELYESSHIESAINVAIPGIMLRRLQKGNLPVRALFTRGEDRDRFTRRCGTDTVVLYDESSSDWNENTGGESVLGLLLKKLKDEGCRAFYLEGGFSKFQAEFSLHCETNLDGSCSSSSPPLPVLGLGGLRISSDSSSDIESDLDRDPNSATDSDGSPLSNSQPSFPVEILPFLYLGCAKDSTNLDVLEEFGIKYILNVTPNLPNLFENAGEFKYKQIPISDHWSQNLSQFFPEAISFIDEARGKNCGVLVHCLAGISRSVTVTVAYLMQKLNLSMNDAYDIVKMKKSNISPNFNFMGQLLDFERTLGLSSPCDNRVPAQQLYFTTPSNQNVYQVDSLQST

For the compound `CN1CCN(CC(=O)N2c3ccccc3C(=O)Nc3cccnc32)CC1`, the cell count in assay [1] amounted to 529. The inhibition in [1] is 5.4% (inactive); in assay [3], -81.3% (inactive); in assay [5], 25.7% (inactive); in [10] it was 1.89% (inactive) and 39.4% (inactive); in assay [11] it was 18.8% (inactive); in assay [12] it was 34.2% (inactive). In addition, the inhibition of aggregation in assay [2] is -20% (inactive). Besides, the nuclei count in assay [2] came out at 110%; in [3] it was 123%. The z-score in assay [4] (setting [13]) was 2.59; in [4] (setting [14]) it was -0.126; in assay [4] (setting [15]) it was -1.97. Further, the fluorescence slope in assay [6] is -0.476 (inactive). Further, the NADPH fluorescence slope in assay [7] is -3.8e-05 (inactive). Further, the slope in [8] was 0.00501 (inactive). In assay [9], the compound was called inactive.

For the compound `CC(C)(S)[C@@H](N)C(=O)O`, in assay [1], the cell count is 657. In addition, the inhibition in [1] was -4.4% (inactive); in assay [3], -120% (inactive); in assay [5] it was 3.45% (inactive); in assay [10], -3.9% (inactive); in assay [11] it was 22.7% (inactive); in assay [12], 43.2% (inactive). Moreover, in assay [2], the inhibition of aggregation is -5.6% (inactive). In addition, the figures for the nuclei count in assay [2] and in assay [3] were 105% and 138%, respectively. Also, the z-score is 1.21 in assay [4] (setting [13]), -0.53 in assay [4] (setting [14]) and -0.44 in assay [4] (setting [15]). For the same compound, in [6], the fluorescence slope was -0.482 (inactive). In addition, the NADPH fluorescence slope in assay [7] was -4.6e-05 (inactive). The slope in assay [8] is 0.00423 (inactive). Moreover, the compound was called inactive in [9].

Take `c1ccc(CN(CC2=NCCN2)c2ccccc2)cc1`: the cell count in assay [1] is 455 and 493. Besides, the inhibition in [1] is 0% (inactive) and 19.7% (inactive); in assay [3], -8.6% (inactive) and -65.1% (inactive); in assay [5] it was 8% (inactive) and 13.3% (inactive); in assay [10], -11.5% (inactive) and 25.6% (inactive); in assay [11], -7.89% (inactive) and 7.92% (inactive); in assay [12], 0.563% (inactive) and 36.8% (inactive). For the same compound, the inhibition of aggregation in [2] is 9.9% (inactive) and 6.3% (inactive). The nuclei count in [2] was 97.2% and 85%; in assay [3] it was 98.7% and 128%. Also, the z-score is 0.164 and -0.173 in assay [4] (setting [13]); 0.692 and 0.37 in [4] (setting [14]); -0.518 and 0.488 in assay [4] (setting [15]). Further, in assay [6], the fluorescence slope was -0.512 (inactive) and -0.523 (inactive). In addition, in assay [7], the NADPH fluorescence slope is -3e-05 (inactive) and -2.5e-05 (inactive). In assay [8], the slope was 0.00381 (inactive) and 0.00497 (inactive). In addition, the outcome in assay [9] was inactive.

Take `COC(=O)c1ccc(-c2sc3nc(N4CCOCC4)c4c(c3c2N)CCCC4)o1`: in assay [1], the cell count is 683. Also, the inhibition in assay [1] was -7.7% (inactive); in [3], 18.1% (inactive); in assay [5], 14.4% (inactive); in [10], -6.82% (inactive); in assay [11], 13% (inactive); in [12] it was -14.5% (inactive). Moreover, the inhibition of aggregation in [2] was -43% (inactive). The nuclei count was 103% in assay [2] and 126% in assay [3]. In addition, the z-score in [4] (setting [13]) was -0.0797; in assay [4] (setting [14]), 0.0278; in assay [4] (setting [15]), 1.68. Further, the fluorescence slope in assay [6] was -0.000813 (inactive). Moreover, the NADPH fluorescence slope in assay [7] is 0 (inactive). Besides, in assay [8], the slope was 0.0101 (inactive). Moreover, in assay [9], the compound was classed as inactive.

As to `CC(=Nc1ccc(C)c(C)c1)C1=C(O)CCC1=O`, the cell count in [1] was 616. Also, the inhibition in [1] was -14.9% (inactive); in [3], -30.7% (inactive); in assay [5] it was 4.72% (inactive); in assay [10] it was 2.51% (inactive); in [11], -16.6% (inactive); in assay [12], -35.9% (inactive). For the same compound, the inhibition of aggregation in [2] was 30.6% (inactive). The figures for the nuclei count in [2] and in assay [3] were 87.4% and 143%, respectively. Moreover, the results for the z-score in assay [4] (setting [13]), in assay [4] (setting [14]) and in [4] (setting [15]) were 0.598, -0.724 and 0.505, respectively. The fluorescence slope in [6] is -0.423 (inactive). Moreover, the NADPH fluorescence slope in assay [7] is -4.1e-05 (inactive). Moreover, the slope in assay [8] was 0.00609 (inactive). In addition, the result in [9] was inactive.

(Values after PubChem BioAssay.)
